Measurements as given in the supplement of paper PMC12045047.

What follows are compounds tested on primary human airway basal cells (HBEC, luciferase-transduced) (assay: proliferation (luciferase bioluminescence) Z score relative to plate mean; higher = more proliferation / more cells, active = 1.96 or more). Details: donor: 1; 0.5 µM; library: ENZO Libraries; 4 days.
Method: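 Primary human bronchial epithelial (airway basal) cells from two donors, lentivirally transduced with pHIV-Luc-ZsGreen, were seeded at 2000 cells/well in 384-well plates in FAD medium with ENZO or Prestwick library compounds and cultured for 4 days. Luciferin was then added and bioluminescence was read as a measure of cell number. Relative light units were converted to Z scores against the plate, and the mean of triplicate wells is reported.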

SMILES | proliferation
N#CC(C#N)=Cc1ccc(O)c(O)c1 | 0.456 (inactive)
NCCc1ccc(S(=O)(=O)F)cc1 | -0.284 (inactive)
COC[C@H]1OC(=O)c2coc3c2[C@@]1(C)C1=C(C3=O)[C@@H]2CCC(=O)[C@@]2(C)C[C@H]1OC(C)=O [Wortmannin] | -1.04 (inactive)
N#CC(C#N)=Cc1cc(O)c(O)c(O)c1 | -0.0382 (inactive)
N#CC(C#N)=Cc1cc(O)c(O)c([N+](=O)[O-])c1 | -0.414 (inactive)
CC(=O)c1c(O)c(C)c(O)c(Cc2c(O)c3c(c(C(=O)/C=C/c4ccccc4)c2O)OC(C)(C)C=C3)c1O [Rottlerin] | 0.583 (inactive)
Cc1cc(O)c2c(=O)c3c(O)cc(O)c4c5c(O)cc(O)c6c(=O)c7c(O)cc(C)c8c1c2c(c34)c(c78)c65 [Hypericin] | 0.248 (inactive)
C/C(O)=C(\C#N)C(=O)Nc1cc(Br)ccc1Br | 0.22 (inactive)
CC(=O)Oc1ccc(/C=C/c2cc(OC(C)=O)cc(OC(C)=O)c2)cc1 [Triacetylresveratrol] | 1.28 (inactive)
N#CC(C#N)=Cc1ccc([N+](=O)[O-])c(O)c1 | -0.571 (inactive)
N[C@@H]1C[C@H]1c1ccccc1.N[C@H]1C[C@@H]1c1ccccc1 [Tranylcypromine hemisulfate] | -0.212 (inactive)
N#C/C(=C\c1ccc(O)c(O)c1)C(N)=S | -0.0372 (inactive)
CCC(=O)CCCCC[C@@H]1NC(=O)[C@H]2CCCCN2C(=O)[C@H]([C@@H](C)CC)NC(=O)[C@H](Cc2cn(OC)c3ccccc23)NC1=O [Apicidin] | -0.149 (inactive)

Same assay, conditions: donor: 1; 5 µM; library: ENZO Libraries; 4 days

SMILES | proliferation
N#CC(C#N)=Cc1ccc(O)c(O)c1 | 0.134 (inactive)
NCCc1ccc(S(=O)(=O)F)cc1 | -0.0822 (inactive)
COC[C@H]1OC(=O)c2coc3c2[C@@]1(C)C1=C(C3=O)[C@@H]2CCC(=O)[C@@]2(C)C[C@H]1OC(C)=O [Wortmannin] | -0.831 (inactive)
N#CC(C#N)=Cc1cc(O)c(O)c(O)c1 | -0.000622 (inactive)
N#CC(C#N)=Cc1cc(O)c(O)c([N+](=O)[O-])c1 | -0.101 (inactive)
CC(=O)c1c(O)c(C)c(O)c(Cc2c(O)c3c(c(C(=O)/C=C/c4ccccc4)c2O)OC(C)(C)C=C3)c1O [Rottlerin] | -0.384 (inactive)
Cc1cc(O)c2c(=O)c3c(O)cc(O)c4c5c(O)cc(O)c6c(=O)c7c(O)cc(C)c8c1c2c(c34)c(c78)c65 [Hypericin] | -0.261 (inactive)
C/C(O)=C(\C#N)C(=O)Nc1cc(Br)ccc1Br | 0.228 (inactive)
CC(=O)Oc1ccc(/C=C/c2cc(OC(C)=O)cc(OC(C)=O)c2)cc1 [Triacetylresveratrol] | 4.6 (active)
N#CC(C#N)=Cc1ccc([N+](=O)[O-])c(O)c1 | -0.0791 (inactive)
N[C@@H]1C[C@H]1c1ccccc1.N[C@H]1C[C@@H]1c1ccccc1 [Tranylcypromine hemisulfate] | -0.48 (inactive)
N#C/C(=C\c1ccc(O)c(O)c1)C(N)=S | -0.285 (inactive)
CCC(=O)CCCCC[C@@H]1NC(=O)[C@H]2CCCCN2C(=O)[C@H]([C@@H](C)CC)NC(=O)[C@H](Cc2cn(OC)c3ccccc23)NC1=O [Apicidin] | -0.303 (inactive)
